Assay results taken from PubChem BioAssay (NCATS).
Inconclusive results are not listed. Entries that show only a call come without a potency. Activity calls are given as the source filed them. Calls follow the shape of the dose curve; as a rule, active = well fitted curve in the direction sought with a large enough effect; inconclusive = small, poorly fitted or top-dose-only effect, or another doubt; inactive = no such curve, though single readings can be large; an effect the other way counts as inactive or inconclusive.

What was measured:
[1] = qHTS of pediatric cancer cell lines to identify multiple opportunities for drug repurposing: Primary screen for SK-N-MC cells (AID 1347093); also: series mostly up to about 46 µM
How it was run: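 Metabolically active cells were quantified by ATP-dependent luminescence (CellTiter-Glo, 15 min at room temperature) following 48 h treatment. Cells had been plated at 500-1,000 per well and settled for 5 h beforehand.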

[2] = qHTS of pediatric cancer cell lines to identify multiple opportunities for drug repurposing: Primary screen for NB-EBc1 cells (AID 1347095)
How it was run: (§1)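 Phenotypic viability qHTS, 48 h compound exposure, CellTiter-Glo luminescence read-out; multi-concentration dosing so that potency and efficacy derive directly from the primary screen's curves.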

[3] = qHTS of pediatric cancer cell lines to identify multiple opportunities for drug repurposing: Primary screen for U-2 OS cells (AID 1347096); also: nearly all actives have a fitted effect of over 50% in size
How it was run: (§2)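 Cells (500-1,000/well) rested 5 h, then received compounds for 48 h; metabolically active cells were measured by CellTiter-Glo luminescence. Final concentrations spanned up to 46 µM (MIPE, 11-point) or 0.59 nM-46 µM (NPC, 8-point) in primary screens, 11-point in follow-ups.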

[4] = qHTS of pediatric cancer cell lines to identify multiple opportunities for drug repurposing: Primary screen for Saos-2 cells (AID 1347097); also: nearly all actives have a fitted effect of over 40% in size; also: potency is read from the fitted curve at half-maximal effect
How it was run: as §1

[5] = qHTS of pediatric cancer cell lines to identify multiple opportunities for drug repurposing: Primary screen for SK-N-SH cells (AID 1347098); also: nearly all actives have a fitted effect of over 65% in size; also: potency is read from the fitted curve at half-maximal effect
How it was run: as §2

[6] = qHTS of pediatric cancer cell lines to identify multiple opportunities for drug repurposing: Primary screen for NB1643 cells (AID 1347099); also: nearly all actives have a fitted effect of over 50% in size
How it was run: as §1

[7] = qHTS of pediatric cancer cell lines to identify multiple opportunities for drug repurposing: Primary screen for LAN-5 cells (AID 1347100); also: potency is read from the fitted curve at half-maximal effect
How it was run: as §2

[8] = qHTS of pediatric cancer cell lines to identify multiple opportunities for drug repurposing: Primary screen for BT-12 cells (AID 1347101); also: nearly all actives have a fitted effect of over 25% in size
How it was run: as §2

[9] = qHTS of pediatric cancer cell lines to identify multiple opportunities for drug repurposing: Primary screen for Rh18 cells (AID 1347102); also: nearly all actives have a fitted effect of over 65% in size
How it was run: as §2

[10] = qHTS of pediatric cancer cell lines to identify multiple opportunities for drug repurposing: Primary screen for MG 63 (6-TG R) cells (AID 1347105); also: nearly all actives have a fitted effect of over 50% in size
How it was run: as §1

[11] = qHTS of pediatric cancer cell lines to identify multiple opportunities for drug repurposing: Primary screen for control Hh wild type fibroblast cells (AID 1347106);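 also: series mostly up to about 46 µM; a drop in luminescence marks cytotoxicity and a rise apparent proliferation; nearly all actives have a fitted effect of over 55% in size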
How it was run: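 Cells (500-1,000/well) in growth media were settled 5 h at 37 degrees C, then given compounds for 48 h. Viability was read as CellTiter-Glo luminescence. Primary runs used MIPE at 11 points (0.78 nM-46 µM) and NPC at 8 points (0.59 nM-46 µM); follow-ups used 11 points.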

[12] = qHTS of pediatric cancer cell lines to identify multiple opportunities for drug repurposing: Primary screen for Rh30 cells (AID 1347107); also: series mostly up to about 46 µM; nearly all actives have a fitted effect of over 75% in size
How it was run: as §2

[13] = qHTS of pediatric cancer cell lines to identify multiple opportunities for drug repurposing: Primary screen for Rh41 cells (AID 1347108);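 also: series mostly up to about 46 µM; luminescence drop marks cytotoxic hits; nearly all actives have a fitted effect of over 70% in size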
How it was run: as §1

[14] = qHTS of pediatric cancer cell lines to identify multiple opportunities for drug repurposing: Primary screen for OHS-50 cells (AID 1347103); also: nearly all actives have a fitted effect of over 40% in size; also: potency is read from the fitted curve at half-maximal effect
How it was run: as §2

[15] = qHTS of pediatric cancer cell lines to identify multiple opportunities for drug repurposing: Primary screen for BT-37 cells (AID 1347094); also: series mostly up to about 57 µM
How it was run: as §1

[16] = qHTS of pediatric cancer cell lines to identify multiple opportunities for drug repurposing: Primary screen for RD cells (AID 1347104); also: nearly all actives have a fitted effect of over 55% in size
How it was run: as §1

Row | Compound | Potency [1] | Potency [2] | Potency [3] | Potency [4] | Potency [5] | Potency [6] | Potency [7] | Potency [8] | Potency [9] | Potency [10] | outcome [11] | Potency [12] | Potency [13] | Potency [14] | Potency [15] | Potency [16]
1 | CCN(CC)CCOCCOC(=O)C1(c2ccccc2)CCCC1 | inactive | inactive | inactive | inactive | inactive | inactive | inactive | inactive | inactive | inactive | inactive | inactive | inactive | – | – | –
2 | O=C(O)CN(CCN(CC(=O)O)CC(=O)O)CCN(CC(=O)O)CC(=O)O | inactive | inactive | inactive | inactive | – | inactive | – | inactive | inactive | inactive | inactive | inactive | inactive | inactive | – | –
3 | CN(C)CC/C=C1\c2ccccc2COc2ccccc21 | inactive | inactive | inactive | – | – | inactive | inactive | – | – | inactive | inactive | inactive | – | – | inactive | –
4 | CN=C(NC#N)NCCSCc1nc[nH]c1C | – | inactive | inactive | – | inactive | inactive | inactive | inactive | inactive | inactive | inactive | inactive | inactive | inactive | inactive | inactive
5 | CC1=C(C)C(=O)C(CCCCC#CCCCC#CCO)=C(C)C1=O | – | inactive | inactive | – | – | – | – | – | inactive | inactive | inactive | inactive | inactive | 21.9 µM (active) | inactive | –
6 | NC1=NCC2c3ccccc3Cc3ccccc3N12 (stereo not given) | – | inactive | inactive | inactive | – | inactive | inactive | – | – | inactive | inactive | inactive | inactive | inactive | inactive | –
7 | CCCCCCCC/C=C\CCCCCCCC(=O)NCc1ccc(O)c(OC)c1 | – | – | inactive | – | inactive | inactive | – | – | inactive | inactive | inactive | inactive | – | – | inactive | inactive
8 | Cc1nc2ccccn2c(=O)c1CCN1CCC(C(=O)c2ccc(F)cc2)CC1 | – | inactive | inactive | – | – | inactive | inactive | – | inactive | inactive | inactive | – | inactive | – | inactive | inactive
9 | C(=C\c1ccccc1)/CN1CCN(C(c2ccccc2)c2ccccc2)CC1 | – | – | inactive | – | inactive | inactive | inactive | inactive | inactive | – | inactive | – | inactive | 27.6 µM (active) | inactive | –
10 | CCN(CC)CCCN(c1ccccc1)C1Cc2ccccc2C1 | – | inactive | inactive | inactive | – | inactive | – | – | inactive | inactive | inactive | inactive | inactive | – | inactive | –
11 | OCCN1CCN(CC/C=C2/c3ccccc3Sc3ccc(C(F)(F)F)cc32)CC1 | – | inactive | – | – | – | – | 23.7 µM (active) | – | – | – | inactive | inactive | inactive | 24.6 µM (active) | – | –
12 | CCc1cccc(N(C)C(N)=Nc2cccc3ccccc23)c1 | – | inactive | – | 18.8 µM (active) | – | inactive | inactive | – | – | – | inactive | inactive | – | 15.5 µM (active) | – | –
13 | c1cc(CN2CCCCC2)cc(OCCCNc2nc3ccccc3s2)c1 | – | inactive | – | – | 24.4 µM (active) | inactive | – | – | inactive | inactive | inactive | – | – | 27.6 µM (active) | – | –
14 | CCNC(=O)N1CCN(CCCC(c2ccc(F)cc2)c2ccc(F)cc2)CC1 | – | inactive | inactive | inactive | – | inactive | inactive | – | inactive | inactive | inactive | inactive | – | – | – | inactive
15 | CC(C)NCC(O)c1cc(O)cc(O)c1 (stereo not given) | – | inactive | inactive | inactive | – | – | inactive | inactive | inactive | inactive | inactive | inactive | inactive | inactive | inactive | inactive
16 | COc1cc(Cc2cnc(N)nc2N)cc(OC)c1OC | – | inactive | inactive | inactive | – | inactive | inactive | inactive | inactive | inactive | inactive | inactive | inactive | inactive | inactive | inactive
17 | Cc1ccc(Cl)c(Nc2ccccc2C(=O)O)c1Cl | – | – | inactive | – | – | – | inactive | inactive | inactive | – | inactive | inactive | inactive | inactive | inactive | inactive
18 | CCC(=O)c1ccc2c(c1)N(CCCN(C)C)c1ccccc1S2 | – | inactive | inactive | – | – | inactive | – | – | – | inactive | inactive | – | inactive | 30.9 µM (active) | – | –
19 | COC(=O)[C@H]1[C@H]2C[C@@H]3c4[nH]c5cc(OC)ccc5c4CCN3C[C@H]2C[C@@H](OC(=O)c2cc(OC)c(OC)c(OC)c2)[C@@H]1OC | – | inactive | inactive | 23.7 µM (active) | – | inactive | inactive | – | inactive | – | inactive | inactive | – | – | inactive | –
